# Reference: PubChem BioAssay AID1159580 (chemical genetic matrix, 2015)
# The campaign covered roughly 5,500 compounds. About 2,000 (36%) were called active. Not shown: some 18% with an inconclusive outcome. The list shows a part of the results. A number with no mark means an inactive call. Cut-off read from the data, not from the text of the source: active = normalized growth mostly below about 0.91 (no sharp cut-off); inconclusive = no clear call, values can overlap the other calls; inactive = mostly above about 0.92.
# Experiment: chemical genetic growth profiling, strain panel (AID 1159580);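 note: tested at 20 µM; growth read once vehicle control cultures reached saturation at 30 °C; 1 = growth at the plate median or of vehicle wells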
# Conditions: S. cerevisiae deletion strains, growth OD
structure (smiles),measurement,setting,value
O=C(Nc1cc(Cl)ccc1O)c1ccccc1CSc1ccc(Cl)cc1,normalized growth,"locus YAR019C, strain CDC15, stronger effect = lower value",0.977
same,normalized growth,"locus YBL105C, strain PKC1, stronger effect = lower value",0.984
same,normalized growth,"locus YBR135W, strain CKS1, stronger effect = lower value",0.985
same,normalized growth,"locus YBR136W, strain MEC1, stronger effect = lower value",0.98
same,normalized growth,"locus YBR160W, strain CDC28, stronger effect = lower value",0.979
same,normalized growth,"locus YDL017W, strain CDC7, stronger effect = lower value",0.986
same,normalized growth,"locus YDL028C, strain MPS1, stronger effect = lower value",0.985
same,normalized growth,"locus YDL101C, strain DUN1, stronger effect = lower value",0.989
same,normalized growth,"locus YDL108W, strain KIN28, stronger effect = lower value",0.981
same,normalized growth,"locus YDL132W, strain cdc53, stronger effect = lower value",0.988
same,normalized growth,"locus YDL214C, strain PRR2, stronger effect = lower value",0.823
same,normalized growth,"locus YDR052C, strain DBF4, stronger effect = lower value",0.983
same,normalized growth,"locus YDR054C, strain cdc34, stronger effect = lower value",0.979
same,normalized growth,"locus YDR226W, strain ADK1, stronger effect = lower value",0.976
same,normalized growth,"locus YDR477W, strain SNF1, stronger effect = lower value",0.8
same,normalized growth,"locus YER123W, strain YCK3, stronger effect = lower value",0.749
same,normalized growth,"locus YER133W, strain GLC7, stronger effect = lower value",0.839
same,normalized growth,"locus YFL009W, strain cdc4, stronger effect = lower value",0.981
same,normalized growth,"locus YFL029C, strain CAK1, stronger effect = lower value",0.977
same,normalized growth,"locus YFR003C, strain YPI1, stronger effect = lower value",0.979
same,normalized growth,"locus YFR019W, strain FAB1, stronger effect = lower value",0.753 (active)
same,normalized growth,"locus YFR028C, strain CDC14, stronger effect = lower value",0.986
same,normalized growth,"locus YGR040W, strain KSS1, stronger effect = lower value",0.794
same,normalized growth,"locus YGR052W, strain FMP48, stronger effect = lower value",0.685
same,normalized growth,"locus YGR092W, strain DBF2, stronger effect = lower value",0.571
same,normalized growth,"locus YHR030C, strain SLT2, stronger effect = lower value",0.29 (active)
same,normalized growth,"locus YHR079C, strain IRE1, stronger effect = lower value",0.683
same,normalized growth,"locus YHR082C, strain KSP1, stronger effect = lower value",0.652
same,normalized growth,"locus YHR205W, strain SCH9, stronger effect = lower value",0.785
same,normalized growth,"locus YIL147C, strain SLN1, stronger effect = lower value",0.981
same,normalized growth,"locus YJL095W, strain BCK1, stronger effect = lower value",0.502
same,normalized growth,"locus YJL128C, strain PBS2, stronger effect = lower value",0.922
same,normalized growth,"locus YJL157C, strain FAR1, stronger effect = lower value",0.783
same,normalized growth,"locus YJR016C, strain ILV3, stronger effect = lower value",0.987
same,normalized growth,"locus YJR066W, strain TOR1 (second series), stronger effect = lower value",0.765
same,normalized growth,"locus YJR066W, strain TOR1, stronger effect = lower value",0.647
same,normalized growth,"locus YKL048C, strain ELM1, stronger effect = lower value",0.888
same,normalized growth,"locus YKL067W, strain YNK1, stronger effect = lower value",0.835
same,normalized growth,"locus YKL101W, strain HSL1, stronger effect = lower value",0.633 (active)
same,normalized growth,"locus YKL193C, strain SDS22, stronger effect = lower value",0.988
same,normalized growth,"locus YKL203C, strain TOR2, stronger effect = lower value",0.784
same,normalized growth,"locus YLR113W, strain HOG1, stronger effect = lower value",0.52 (active)
same,normalized growth,"locus YLR133W, strain CKI1, stronger effect = lower value",0.776
same,normalized growth,"locus YLR403W, strain SFP1, stronger effect = lower value",0.763
same,normalized growth,"locus YML070W, strain DAK1, stronger effect = lower value",0.714
same,normalized growth,"locus YMR001C, strain CDC5, stronger effect = lower value",0.981
same,normalized growth,"locus YMR205C, strain PFK2 (second series), stronger effect = lower value",0.851
same,normalized growth,"locus YMR277W, strain FCP1, stronger effect = lower value",0.983
same,normalized growth,"locus YNL006W, strain LST8, stronger effect = lower value",0.98
same,normalized growth,"locus YNL020C, strain ARK1, stronger effect = lower value",0.689 (active)
same,normalized growth,"locus YNL161W, strain CBK1, stronger effect = lower value",0.97
same,normalized growth,"locus YNL183C, strain NPR1, stronger effect = lower value",0.689
same,normalized growth,"locus YNL207W, strain RIO2, stronger effect = lower value",0.97
same,normalized growth,"locus YNL222W, strain SSU72, stronger effect = lower value",0.983
same,normalized growth,"locus YNL307C, strain MCK1 (second series), stronger effect = lower value",0.565 (active)
same,normalized growth,"locus YOL078W, strain AVO1, stronger effect = lower value",0.986
same,normalized growth,"locus YOL136C, strain PFK27, stronger effect = lower value",0.753
same,normalized growth,"locus YOR061W, strain CKA2, stronger effect = lower value",0.603 (active)
same,normalized growth,"locus YOR119C, strain RIO1, stronger effect = lower value",0.861
same,normalized growth,"locus YOR231W, strain MKK1, stronger effect = lower value",0.699
same,normalized growth,"locus YOR329C, strain SCD5, stronger effect = lower value",0.975
same,normalized growth,"locus YPL031C, strain PHO85, stronger effect = lower value",0.738
same,normalized growth,"locus YPL153C, strain RAD53, stronger effect = lower value",0.747
same,normalized growth,"locus YPL204W, strain HRR25, stronger effect = lower value",0.731
same,normalized growth,"locus YPL209C, strain IPL1, stronger effect = lower value",0.981
same,normalized growth,"locus YPL256C, strain CLN2, stronger effect = lower value",0.551 (active)
same,normalized growth,"locus YPR025C, strain CCL1, stronger effect = lower value",0.979
same,normalized growth,"locus YPR106W, strain ISR1, stronger effect = lower value",0.979
same,normalized growth,"locus YPR111W, strain DBF20, stronger effect = lower value",0.954
same,normalized growth,"strain NNK1, stronger effect = lower value",0.961
same,normalized growth,"strain TSCII, stronger effect = lower value",0.981
